Drawing on PubChem BioAssay (NCI), this text covers growth for eight compounds.

Molecules are shown by their SMILES. Compounds without any hit were thinned out: in the full panel of roughly 83,000, 20% have a hit.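 Interpretation: 100, growth as untreated; towards 0, rising growth inhibition; 0, no net growth; 0 to -100, cell death. Compounds scoring below 10 were considered active.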 Unmarked numbers belong to inactive results. The source made the active and inactive calls.

Among the test systems are NCI-H23 lung; NCI-H522 lung; MALME-3M melanoma; MDA-MB-231 breast; M14 melanoma; UACC-62 melanoma; LOX IMVI melanoma; SK-MEL-28 melanoma; SR leukemia; OVCAR-8 ovarian; OVCAR-5 ovarian; OVCAR-4 ovarian; SK-OV-3 ovarian; IGROV1 ovarian; HS 578T breast; T-47D breast; SW-620 colon; MCF7 breast; HCT-116 colon; KM12 colon.
Assay in all cases: NCI-60 one-dose screen, 48 h (100 = growth as untreated, 0 = no growth, -100 = all killed)
Conditions in all cases: 10 µM

Consider `N#Cc1nc(-c2ccccc2)oc1N1CCC(S(=O)(=O)F)CC1`, for which the growth in the experiment with NCI-H23 lung was 99.2%; in the experiment on NCI-H522 lung, 93.9%; with MALME-3M melanoma it was 98.9%; in the experiment with MDA-MB-231 breast it was 98.7%; with M14 melanoma, 106%; in the experiment with UACC-62 melanoma, 98.1%. Besides, the growth in the experiment on LOX IMVI melanoma is 104%; with SK-MEL-28 melanoma, 104%; in the experiment with SR leukemia it was 83.4%; with OVCAR-8 ovarian it was 94.3%; in the experiment on OVCAR-5 ovarian it was 104%; with OVCAR-4 ovarian it was 101%. For the same compound, the growth is 107% in the experiment on SK-OV-3 ovarian; 103% with IGROV1 ovarian; 98.5% with HS 578T breast; 106% in the experiment with T-47D breast; 103% in the experiment with SW-620 colon; 98.2% with MCF7 breast. Moreover, the growth in the experiment on HCT-116 colon was 101%; in the experiment on KM12 colon, 97.1%.
With `CCC(C)[C@H]1C(=O)O[C@H](C(C)C)C(=O)N(C)[C@@H](C(C)C)C(=O)O[C@H](C(C)C)C(=O)N(C)[C@@H](C(C)C)C(=O)O[C@H](C(C)C)C(=O)N1C` (stereo partly drawn), the growth in the experiment with NCI-H23 lung was 10%; in the experiment with NCI-H522 lung, 7.23% (active); with MALME-3M melanoma, 14.7%; in the experiment with MDA-MB-231 breast it was 7.98% (active); in the experiment on M14 melanoma, 21.2%; with UACC-62 melanoma, 9.22% (active). For the same compound, the growth in the experiment on LOX IMVI melanoma was 9.79% (active); in the experiment with SK-MEL-28 melanoma, 34.4%; in the experiment on SR leukemia it was 8.09% (active); with OVCAR-8 ovarian, 14.9%; in the experiment with OVCAR-5 ovarian it was 20.7%; with OVCAR-4 ovarian, 20.3%. Besides, the growth with SK-OV-3 ovarian was -9.75% (active); with IGROV1 ovarian, 34.4%; in the experiment on HS 578T breast it was 30.4%; with T-47D breast, 3.16% (active); in the experiment on SW-620 colon, 17.4%; with MCF7 breast it was 12.5%. Moreover, the values for the growth with HCT-116 colon and in the experiment with KM12 colon were 12.2% and 16.4%, respectively.
In the case of `CC1=C[C@H]2O[C@@H]3C[C@H]4OC(=O)/C=C\C=C\[C@H]([C@@H](C)O)OCC/C(C)=C/C(=O)OC[C@@]2(CC1)[C@]4(C)[C@]31CO1`, the growth with NCI-H23 lung was -36.1% (active); with NCI-H522 lung, -39.3% (active); with MALME-3M melanoma, -65.9% (active); with MDA-MB-231 breast it was -29.6% (active); with M14 melanoma, -73.7% (active); in the experiment with UACC-62 melanoma, -58.6% (active). Also, the growth was -81.1% (active) in the experiment with LOX IMVI melanoma; -38.6% (active) in the experiment with SK-MEL-28 melanoma; -9.9% (active) in the experiment with SR leukemia; -24.4% (active) in the experiment with OVCAR-8 ovarian; -14.8% (active) with OVCAR-5 ovarian; -22.1% (active) with OVCAR-4 ovarian. For the same compound, the growth with SK-OV-3 ovarian is -23.5% (active); with IGROV1 ovarian, -10.7% (active); in the experiment on HS 578T breast, -9.53% (active); in the experiment on T-47D breast, -20% (active); with SW-620 colon, 0.094% (active); in the experiment with MCF7 breast it was -10.6% (active). For the same compound, the growth with HCT-116 colon is -28.7% (active); in the experiment with KM12 colon, 3.74% (active).
Turning to `CC(=O)O[C@@H]1C[C@H]2O[C@@H]3C=C(C)CC[C@]3(C)[C@]1(C)[C@]21CO1`, the growth in the experiment with NCI-H23 lung was 7.96% (active); in the experiment on NCI-H522 lung, 2.05% (active); with MALME-3M melanoma, 5.52% (active); in the experiment on MDA-MB-231 breast, 4.27% (active); in the experiment on M14 melanoma it was -45.9% (active); in the experiment on UACC-62 melanoma, 2.75% (active). Moreover, the growth with LOX IMVI melanoma was -41.5% (active); in the experiment with SK-MEL-28 melanoma, -1.27% (active); in the experiment on SR leukemia, 0.874% (active); with OVCAR-8 ovarian, 8.44% (active); with OVCAR-5 ovarian, 84.3%; in the experiment with OVCAR-4 ovarian it was -1.86% (active). Further, the growth is 18.1% in the experiment with SK-OV-3 ovarian; 22.8% in the experiment on IGROV1 ovarian; 22.7% with HS 578T breast; -2.72% (active) with T-47D breast; 7.09% (active) with SW-620 colon; 3.89% (active) with MCF7 breast. The growth with HCT-116 colon was 0.731% (active); in the experiment on KM12 colon, 27.4%.
Take `CC(C)=CCc1c2c(c(O)c3c1O[C@]14C(=C[C@@H]5C[C@H]1C(C)(C)O[C@@]4(C/C=C(/C)C(=O)O)C5=O)C3=O)C=CC(C)(C)O2`: the growth in the experiment on NCI-H23 lung was -45.4% (active); in the experiment on NCI-H522 lung, -70.9% (active); in the experiment on MALME-3M melanoma, -70.4% (active); in the experiment with MDA-MB-231 breast, -56.1% (active); with M14 melanoma, -50.1% (active); with UACC-62 melanoma it was -69.4% (active). Further, the growth is -95.6% (active) in the experiment with LOX IMVI melanoma; -88.2% (active) in the experiment with SK-MEL-28 melanoma; -3.62% (active) in the experiment on SR leukemia; -59.4% (active) with OVCAR-8 ovarian; -80.5% (active) with OVCAR-5 ovarian; -63.6% (active) in the experiment with OVCAR-4 ovarian. Further, the growth in the experiment with SK-OV-3 ovarian was -38.9% (active); in the experiment on IGROV1 ovarian it was -55.2% (active); in the experiment with HS 578T breast, -11.1% (active); in the experiment with T-47D breast, -40.7% (active); with SW-620 colon, -75.1% (active); in the experiment with MCF7 breast, -61% (active). Also, the growth in the experiment on HCT-116 colon is -71.5% (active); with KM12 colon it was -73.4% (active).
Turning to `COC(=O)[C@H]1[C@@H](O)[C@@]2(O)c3c(OC)cc(OC)cc3O[C@@]2(c2ccc(OC)cc2)[C@@H]1c1ccccc1`, the growth in the experiment with NCI-H23 lung is -12% (active); in the experiment on NCI-H522 lung, -28.7% (active); in the experiment on MALME-3M melanoma it was -21.8% (active); in the experiment with MDA-MB-231 breast, -5.45% (active); with M14 melanoma, -1.79% (active); in the experiment with UACC-62 melanoma it was -14.9% (active). Further, the growth was -38.6% (active) in the experiment with LOX IMVI melanoma; -19.2% (active) in the experiment with SK-MEL-28 melanoma; 13.2% with SR leukemia; -11.6% (active) in the experiment on OVCAR-8 ovarian; -6.47% (active) in the experiment with OVCAR-5 ovarian; 2.23% (active) with OVCAR-4 ovarian. Moreover, the growth was -12.2% (active) with SK-OV-3 ovarian; -17.3% (active) in the experiment with IGROV1 ovarian; -5.48% (active) in the experiment on HS 578T breast; -11.7% (active) with T-47D breast; 3.66% (active) in the experiment on SW-620 colon; -0.926% (active) with MCF7 breast. The growth with HCT-116 colon was -6.31% (active); in the experiment with KM12 colon, 3.23% (active).
In the case of `CC1=C2C(=C[C@@](C)(COC(=O)c3ccc(S(=O)(=O)F)cc3)[C@@H]2OC(=O)c2ccc(S(=O)(=O)F)cc2)C(=O)[C@](C)(O)C12CC2`, the growth with NCI-H23 lung is -21.4% (active); in the experiment on NCI-H522 lung, -52% (active); in the experiment with MALME-3M melanoma it was -57.3% (active); in the experiment on MDA-MB-231 breast it was 1.44% (active); with M14 melanoma, -46.3% (active); in the experiment on UACC-62 melanoma, -38.7% (active). Further, the growth in the experiment with LOX IMVI melanoma was 6.84% (active); in the experiment with SK-MEL-28 melanoma, 7.54% (active); with SR leukemia it was 16.3%; in the experiment with OVCAR-8 ovarian, 5.91% (active); in the experiment with OVCAR-5 ovarian, 4.81% (active); in the experiment with OVCAR-4 ovarian, -9.11% (active). For the same compound, the growth with SK-OV-3 ovarian was -9.96% (active); in the experiment on IGROV1 ovarian, 0.149% (active); with HS 578T breast, 33.4%; with T-47D breast, -20% (active); in the experiment on SW-620 colon it was -3.99% (active); with MCF7 breast, 6.34% (active). Besides, the figures for the growth with HCT-116 colon and with KM12 colon were 0.583% (active) and 28.2%, respectively.
For `COc1cc(OC)c(S(=O)(=O)N(CCCl)CCCl)cc1C(=O)/C=C/c1ccc(Cl)cc1`, the growth is 83.5% with NCI-H522 lung; 85.4% in the experiment on MALME-3M melanoma; 67.1% in the experiment on MDA-MB-231 breast; 68.4% with M14 melanoma; 51.1% in the experiment with UACC-62 melanoma; 92.3% with SK-MEL-28 melanoma. Also, the growth with SR leukemia was 10.1%; in the experiment on OVCAR-8 ovarian, 59.8%; in the experiment on OVCAR-5 ovarian, 107%; with OVCAR-4 ovarian, 83.4%; in the experiment with SK-OV-3 ovarian, 79%; in the experiment on IGROV1 ovarian it was 76.3%. For the same compound, the growth in the experiment on HS 578T breast was 78.6%; with T-47D breast, 74.4%; in the experiment with SW-620 colon, 48.7%; in the experiment with MCF7 breast, 15.8%; in the experiment on HCT-116 colon it was 49.2%; in the experiment with KM12 colon, 23.4%.
